# Measured values taken from PubChem BioAssay AID588342 (National Center for Advancing Translational Sciences (NCATS), 2011).
# Out of some 360,000 compounds screened, about 25,000 (6.9%) were called active. A call without a number means that no potency is given here. Roughly 9% stayed inconclusive and do not appear here. Calls follow the shape of the dose curve; as a rule, active = well fitted inhibition curve with a large enough effect; inconclusive = small, poorly fitted or top-dose-only effect; inactive = flat fitted curve, though single readings scatter. The sample as a whole holds a higher share of actives than the screen did.
# Target: Luciferin 4-monooxygenase (Photinus pyralis) (UniProt P08659)
# Sequence (P08659 whole entry, looked up): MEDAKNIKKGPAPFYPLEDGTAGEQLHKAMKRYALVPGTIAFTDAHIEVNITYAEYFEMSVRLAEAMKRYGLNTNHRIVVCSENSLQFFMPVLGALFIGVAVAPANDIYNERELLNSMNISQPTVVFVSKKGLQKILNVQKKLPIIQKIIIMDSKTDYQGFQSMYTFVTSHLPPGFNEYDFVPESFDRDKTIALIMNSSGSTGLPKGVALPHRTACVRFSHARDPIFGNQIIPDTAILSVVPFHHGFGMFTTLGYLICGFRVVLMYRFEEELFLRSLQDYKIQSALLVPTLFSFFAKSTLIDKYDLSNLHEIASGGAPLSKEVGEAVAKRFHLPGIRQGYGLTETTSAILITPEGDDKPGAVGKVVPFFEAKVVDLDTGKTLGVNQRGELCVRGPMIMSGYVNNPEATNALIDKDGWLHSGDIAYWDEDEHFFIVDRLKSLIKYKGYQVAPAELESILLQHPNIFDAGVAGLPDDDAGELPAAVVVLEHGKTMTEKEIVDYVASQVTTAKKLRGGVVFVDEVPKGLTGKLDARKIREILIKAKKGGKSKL
# Experiment: qHTS profiling assay for firefly luciferase inhibitor/activator using purifed enzyme and Km concentrations of substrates (counterscreen for miR-21 project); also: nearly all actives have a fitted effect of over 55% in size
# Conditions: purified FLuc, luminescence inhibition; series mostly up to 57.5 µM
# In short: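 Purified P. pyralis luciferase (10nM final) with 10uM D-luciferin and 10uM ATP (Km levels) in 50mM Tris acetate pH 7.5, 10mM Mg acetate, 0.01% Tween-20, 0.05% BSA; qHTS 6-point titration, ~60 µM downward; luminescence read.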
# Potency is read from the fitted curve at half-maximal effect.
row,SMILES,Potency
1,C=CCc1c(C)nc2cc(-c3ccccc3)[nH]n2c1=O,6.01 µM (active)
2,FC(F)(F)c1cccc(N/N=C/c2ccccc2)c1,12 µM (active)
3,COc1cccc(NC(=O)CN2C(=O)c3ccccc3Sc3ncccc32)c1,inactive
4,Cc1cc(C)n(CC(=O)Nc2ccc([N+](=O)[O-])cc2)n1,inactive
5,CCCCC(=O)Nc1cc(C)c2c(=O)oc3ccccc3c2n1,inactive
6,CCc1ccc(NC(=O)c2nn(-c3ccc(C)cc3)c(=O)n(C)c2=O)cc1,inactive
7,CCc1ccc(Nc2nn3c(=O)c4cc5c(cc4nc3s2)OCO5)cc1,inactive
8,Cc1cccc(NC(=O)C2CCN(S(=O)(=O)c3c(C)noc3/C=C/c3ccco3)CC2)c1,inactive
9,CC(=O)C1C(c2ccc(Cl)cc2)c2c(n[nH]c2C)CC1(C)O (stereo unspecified),inactive
10,CSCCC(NC(=O)COc1ccccc1)C(=O)N(C)CC(=O)Nc1ccc(C)cc1 (stereo unspecified),inactive
11,COc1ccc(N2CCN(C(=O)CSc3nnc4ncccn34)CC2)cc1,inactive
12,Cc1ccc(-c2csc(-c3cc(C)on3)n2)cc1,8.49 µM (active)
13,O=[N+]([O-])c1cc(Br)c(O)c(/C=N/Nc2nc3ccccc3s2)c1,19 µM (active)
14,N#Cc1nc(Cc2cccc3ccccc23)oc1NCc1ccc2c(c1)OCO2,inactive
15,CN1C(=O)c2ccc(NC(=O)C3CCCCC3)cc2C1=O,inactive
16,COc1ccc(OC)c(/C(C)=N\NC(=O)c2cc3cc(Cl)ccc3n2C)c1,inactive
17,Nc1nc(COC(=O)CCC(=O)c2ccc(Cl)cc2)nc(Nc2ccccc2)n1,inactive
18,COc1ccc(-c2cn3ccsc3n2)cc1,2.39 µM (active)
19,CCCn1c(NCc2ccc(N(CC)CC)cc2)nc2ccccc21,inactive
20,C=CCn1c(C)cc(C(=O)CN2C(=O)c3ccccc3C2=O)c1C,1.51 µM (active)
21,COc1cc2c(cc1OC)CN(CC(=O)Nc1ccc(F)cc1)CC2,inactive
22,COc1ccc(Cc2nc3ccc(C(=O)NCc4ccc(OC)cc4OC)cc3o2)cc1,inactive
23,CCn1c(SCC(=O)Nc2nccs2)nnc1-c1ccco1,inactive
24,Cc1ccc(-c2csc(NC3OC(=O)c4ccccc43)n2)cc1 (stereo unspecified),inactive
25,COc1ccccc1NC(=O)CN1C(=O)c2ccccc2Sc2ccc(C(=O)N3CCCC3)cc21,inactive
26,COc1cc2ccccc2cc1C(=O)Nc1ccc(NC(=O)c2cccs2)cc1,inactive

row,SMILES,Potency
1,CCOC(=O)C1CCCN(Cc2nc(N)nc(Nc3ccc(C)cc3)n2)C1 (stereo unspecified),inactive
2,CCOC(=O)c1ccc(N2C(=O)c3[nH]nc(-c4ccccc4)c3C2c2ccc(C(C)C)cc2)cc1 (stereo unspecified),inactive
3,CCOc1ccc(OCc2ccc(C(=O)N(C)c3ccccc3)o2)cc1,inactive
4,Cc1ccc(-n2[nH]c(C)c(/C=N/NC(=O)c3cccc([N+](=O)[O-])c3)c2=O)cc1C,0.426 µM (active)
5,Cc1cccc(NC(=O)CN(c2ccc(C(C)C)cc2)S(=O)(=O)c2c(C)nn(C)c2C)c1C,inactive
6,Nc1c(C(=O)OCC(=O)Nc2ccc(OC(F)F)cc2)[nH]c(=O)[nH]c1=O,inactive
7,CCOC(=O)c1ccc(NC(=O)Cn2cc(S(=O)(=O)Cc3ccccc3F)c3ccccc32)cc1,inactive
8,CCN(CC)C(=O)c1sc2nc(-c3ccccc3)ccc2c1N,5.36 µM (active)
9,O=C(NCCc1ccccc1)c1ccc2c(c1)N(Cc1ccc(F)cc1)C(=O)c1ccccc1S2(=O)=O,inactive
10,COc1ccc2c(c1)c(=O)c(S(=O)(=O)c1ccc(F)cc1)cn2CC(=O)Nc1ccc(C)cc1C,inactive
11,CSc1ccc(C#N)cc1NC(=O)c1cccc(Cl)c1,inactive
12,Cc1nn(Cc2ccccc2)c(Cl)c1C(=O)OC1CCOC1=O (stereo unspecified),inactive
13,CCN(C(=O)COC(=O)c1c(C)nn(-c2ccccc2)c1Cl)c1c(N)n(Cc2ccccc2)c(=O)[nH]c1=O,inactive
14,CCCN(CCC)CCCNC(=O)Cn1cc2c(n1)-c1c(oc(C(=O)N3CCCC3)c1C)CC2,inactive
15,CC(C)CNC(=O)C(=O)Nc1ccc(N(C)C)cc1,10.7 µM (active)
16,O=C(CCNS(=O)(=O)c1ccccc1)NCCSc1ccc(Br)cc1,inactive
17,CCn1c(C)c(C)c2cc(C(=O)NCCc3cc(OC)ccc3OC)ccc21,inactive
18,CC(=O)NCc1ccc(-c2csc(NC(=O)CCCc3nc4ccccc4c(=O)[nH]3)n2)cc1,inactive
19,CCn1c(SCC(=O)NC2CCCC2)nnc1-c1ccoc1C,inactive
20,COc1ccccc1OCC(=O)OCn1c(SC)nnc(C)c1=O,inactive
21,O=C(CSc1nc(-c2ccccc2)cs1)Nc1cccc([N+](=O)[O-])c1,10.7 µM (active)
22,O=C(CSc1nccn1Cc1ccc(Cl)cc1)NCc1ccccc1,inactive
23,CCc1noc(C)c1C(=O)NNC(=O)c1ccc(F)cc1,inactive
24,Cc1cc(NC(=O)c2cccc(N3C(=O)CCC3=O)c2)no1,inactive
25,COc1cccc(NC(=O)N2C3CCCC2CC(NC(C)=O)C3)c1 (stereo unspecified),inactive
26,Cc1ccc(-n2c3nc(=O)[nH]c(=O)c-3cc3c(Cl)cccc32)cc1,inactive

row,SMILES,Potency
1,COc1ccccc1-c1cc(C(F)(F)F)nc(S(=O)(=O)CCCC(=O)Nc2ccc(F)cc2F)n1,inactive
2,Cc1ccnc(SCC(N)=O)n1,inactive
3,COc1ccc(S(=O)(=O)N2CCCCC2)cc1C(=O)NC1CCS(=O)(=O)C1 (stereo unspecified),inactive
4,COc1cccc(CN(C)C(=O)CC23CC4CC(CC(C4)C2)C3)c1OC,inactive
5,Cc1ccc(NC(=O)c2cc3ccccc3o2)cc1,3.38 µM (active)
6,CC1C/C(=N/NC(=O)c2cccs2)CC(C)(C)C1 (stereo unspecified),inactive
7,COc1ccc2[nH]c(=S)cc(C)c2c1,inactive
8,CCN(CC(=O)Nc1ccccc1C(=O)NC1CC1)Cc1cccs1,inactive
9,COC(=O)c1ccc(Cn2c(SCC(=O)N(C)c3ccccc3)nc3ccccc32)cc1,inactive
10,CCc1ccc(C2N3CC4([N+](=O)[O-])CN2CC([N+](=O)[O-])(C3)C4(C)C)cc1 (stereo unspecified),inactive
11,O=C(C1CC1)N1CCc2cc(Br)cc(S(=O)(=O)N3CCN(c4ccccc4F)CC3)c21,inactive
12,O=C(Nc1c2c(nc3ccccc13)CCCC2)c1ccccc1Br,inactive
13,COc1ccc(CCNC2=C(Cl)C(=O)N(Cc3ccccc3)C2=O)cc1OC,inactive
14,Cc1c(C(=O)NC2CCCCC2)oc2ccccc12,15.1 µM (active)
15,COc1ccc(NC(=O)COC(=O)c2ccncc2)c(OC)c1,inactive
16,CC1CCCC(NC(=O)c2cc(S(=O)(=O)N3CCCCC3)ccc2Cl)C1C (stereo unspecified),inactive
17,O=C(Nc1ccccc1)N1CCN(C(=O)Nc2ccccc2)CC1,inactive
18,O=C(O)CS/C(=C\c1ccc(F)cc1)c1nc2ccccc2s1,23.9 µM (active)
19,Cc1noc(C)c1COc1ccc2ccc(=O)oc2c1,inactive
20,CN(Cc1cccnc1)C(=O)c1cc(COc2ccc3ncccc3c2)on1,inactive
21,CSc1nnc(-c2ccc(C(F)(F)F)cn2)o1,inactive
22,CN(Cc1cnccn1)C(=O)c1cc(COc2cccc(C(F)(F)F)c2)on1,inactive
23,COCCN1Cc2cccc(C(=O)Nc3ccccc3OC)c2C1=O,inactive
24,Cc1ccc(C(=O)CC2(O)C(=O)N(CCc3ccccc3)c3ccc(Br)cc32)cc1 (stereo unspecified),inactive
25,O=C(Nc1cccc([N+](=O)[O-])c1)N1CCc2ccccc2C1,21.3 µM (active)
26,O=[N+]([O-])c1ccc2oc(-c3cccc(O)c3)nc2c1,2.13 µM (active)

row,SMILES,Potency
1,O=C(NCCCO)C(=O)Nc1c2c(nn1-c1ccc(F)cc1)CSC2,inactive
2,CC1=CC(=C(C#N)c2nc3ccccc3s2)C=C(C)N1c1ccc(F)cc1F,1.35 µM (active)
3,O=C(CSc1nc2ncccc2[nH]1)Nc1ccc2c(c1)OCCO2,15.1 µM (active)
4,COC(=O)c1scc(-c2ccc(C)cc2)c1S(=O)(=O)Nc1cc(Cl)c(OC)cc1OC,inactive
5,Cc1ccc(S(=O)(=O)N2CCc3cc(C(=O)Nc4ccc(Cl)cc4C)ccc32)cc1,inactive
6,CCCc1cc(=O)oc2c(C)c(OCC(=O)NCc3ccccn3)ccc12,inactive
7,CN1CCN(c2ccc(NC(=O)c3cc(Cl)c4c(c3)OCCO4)cc2)CC1,10.7 µM (active)
8,CCOCCCNC(=O)c1cc2c(=O)n3ccccc3nc2s1,inactive
9,COc1ccc(Cn2ccn(Cc3cccc(OC)c3)c(=O)c2=O)cc1,inactive
10,Cc1cnc(NC(=O)c2ccccn2)s1,2.69 µM (active)
11,Cc1ccc(-c2onc(C)c2C)cc1S(=O)(=O)Nc1ccccn1,inactive
12,CC(C)CCNC(=O)CC1C(=O)N(Cc2ccccc2)C(C)c2nc3ccccc3n21 (stereo unspecified),inactive
13,CN(C)C(CNC(=O)c1cccc(C#N)c1)c1ccco1 (stereo unspecified),inactive
14,COc1ccc(CNC(=O)C2=Cc3cccc(OC)c3OC2)cc1OC,inactive
15,CCOC(=O)c1ccc(NC(=O)Cn2c(=O)cc(C)c3c(C)nn(-c4cccc(F)c4)c32)cc1,inactive
16,CCC1CCCCN1C(=O)Nc1cccc(NC(=O)N2CCCCC2CC)c1 (stereo unspecified),inactive
17,CC(C)(C)c1ccc(S(=O)(=O)N2CCN(C(=O)c3ccc4c(c3)C(=O)N(Cc3ccncc3)C4=O)CC2)cc1,inactive
18,COc1ccc(N2CCN(C(=O)c3ccc4c(Cl)c5c(nc4c3)CCCC5)CC2)cc1,inactive
19,Cc1cc(NC(=O)[C@H](C)NC(=O)c2ccco2)ccc1Br,inactive
20,CN(C)S(=O)(=O)c1ccc(NC(=O)COC(=O)c2n[nH]c3ccccc23)cc1,inactive
21,COc1ccc(C(=O)/C=C/c2ccc(-c3ccccc3)cc2)cc1CSCC(=O)O,inactive
22,Clc1ccc(CSc2nncn3c2cc2occc23)cc1,inactive
23,C=Cc1ccc(Cn2c(C(=O)OC)cc3sc(C)cc32)cc1,inactive
